Sampled rows, rich in hits. Any-hit rate of the full collection: about 1.5%.
PLCg1 inh – blocks human PLC-gamma1 enzyme activity | inhibition, % at 12.2 µM | actives 0.84% (n = 370,000) | P19174 | purified PLC-gamma1, fluorogenic substrate, fluorescence | AID 720700; in the data active = inhibition above about 9.5%
DAGLB inhibitor – diacylglycerol lipase beta (human) inhibition. AID 504411. HEK293T DAGLB membrane lysate, EnzChek fluorogenic substrate. inhibition, % at 5.17 µM. Q8NCG7. actives 0.059% (n = 340,000); in the data active = inhibition above about 34%;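 note: 0% = enzyme with vehicle and 100% = wells lacking enzyme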
sPLA2-III inh – Inhibits HGIII-sPLA2 liposome hydrolysis, primary screen. Q9NZ20. actives 0.56% (n = 370,000). AID 743126. QFRET BODIPY PC-A2 liposome hydrolysis, fluorescence. inhibition, % at 12.2 µM;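 active = inhibition above mean plus 3 SD of compounds lying within the high and low control bounds, cut at about 19% in these data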;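 note: 0% = median of test compound wells and 100% = no enzyme DMSO wells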
PLC-beta3 inh – PLC-beta3 (human) inhibition, primary screen; Q01970; Purified PLC-beta3, fluorogenic substrate, fluorescence; inhibition, % at 12.2 µM; actives 0.18% (n = 370,000); in the data active = inhibition above about 11%;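 note: 0% = median of compound wells on plate and 100% = full blocker control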
sPLA2 confirm – human GIII-sPLA2 inhibition, confirmation | shares compounds with sPLA2-III inh | recombinant hGIII-sPLA2, BODIPY PC-A2 QFRET fluorescence | inhibition, % at 12.2 µM | actives 34% (n = 2,000);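 active = mean inhibition across triplicates above the hit cutoff set in the earlier primary screen, cut at about 19% in these data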;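 note: 0% = enzyme with DMSO and 100% = DMSO wells lacking enzyme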
535nm interf – counter-screen for HGIII-sPLA2 inhibitors: 535nm fluorescence interference | actives 8.5% (n = 2,000) | AID 743282 | inhibition, % at 12.2 µM | shares compounds with sPLA2-III inh | BODIPY FL product fluorescence interference, QFRET;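 active = average inhibition above the solvent-only control mean plus 3 SD, cut at about 6% in these data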;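 note: 0% = DMSO with substrate plus product and 100% = DMSO with substrate alone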
BODIPY interf DR – interferes with 535nm fluorescence in dose response counter-screen; IC50, µM; 240 tested, under 10 active; shares compounds with sPLA2-III inh; BODIPY FL product fluorescence interference, cell-free;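 active = IC50 at or below 10 µM; inactive = IC50 above 10 µM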
Starred values were filed as active, the others as inactive; x = no result given.

SMILES | PLCg1 inh | DAGLB inhibitor | sPLA2-III inh | PLC-beta3 inh | sPLA2 confirm | 535nm interf | others
Oc1ccc(/C=C/c2ccccc2F)c2cccnc12 | -31 | x | 28* | -42 | 6 | 9.6*
COc1ncccc1C(=O)NC1CCCc2c1cnn2-c1ccc(C)c(C)c1 (stereo not drawn) | -3 | 0 | -3 | -12 | x | x
COc1ccc2cc(-c3cccc4[nH]cc(C)c34)ccc2c1 | -73 | x | -15 | -108 | x | x
c1ccc(-c2ccc(CNc3nc(-c4ccccn4)nnc3-c3ccccc3)cc2)cc1 | 2 | x | 27* | 4 | -1 | -31
Cc1cc(Oc2ccc(C#N)cc2)nc(N2CCOCC2)n1 | 0 | -5 | 1 | 1 | x | x
CN1C(=O)c2cc(NC(=O)Nc3ccccc3)ccc2OC[C@H]2O[C@@H](CC(=O)Nc3cc(F)ccc3F)CC[C@@H]21 | 5 | x | -15 | 4 | x | x
O=C(NCCCc1ccccc1)[C@H](Cc1c[nH]c2ccccc12)NC1(C(=O)NCCc2c[nH]c3ccccc23)CCOCC1 | 4 | x | -83 | 3 | x | x
CCCCn1c(/C=N/Nc2nc3ccccc3[nH]2)nc2ccccc21 | -8 | 4 | 35* | -18 | 31* | -18
CSc1ccc(CNC(=O)C2(C)CCCN(C(C)C)C2)cc1 (stereo not drawn) | -2 | x | 4 | 0 | x | x
CCc1ccc(NC(=O)NNC(=O)c2ccc3ccccc3c2O)cc1 | -45 | 1 | 32* | -77 | 25* | 5
COc1ccc(S[C@]2(C(=O)N3CCN(c4ncccn4)CC3)CC(=O)N(C(=O)CCc3ccccc3)[C@@H]2c2ccc(OC)cc2)cc1 | 1 | x | 1 | 0 | x | x
CCOc1ccc(N2C(=O)Nc3ccc(Br)cc3C2(O)C(=O)NCCN(C)C)cc1 (stereo not drawn) | -1 | -3 | -2 | 6 | x | x
O=C(Nc1ccc(F)cc1)N[C@@H]1C[C@@H]2O[C@H](CO)CC[C@@H]2O[C@@H]1CCc1ccc(C2=CCCC2)cc1 | 3 | x | -19 | 1 | x | x
C=CCNC(=S)NNC(=O)c1csc(C)c1C | 8 | 1 | 24* | 0 | 21* | -7
CC(C)(C)C1CCN2CCCC(c3ccc([N+](=O)[O-])cc3)(C1)C21OCCO1 (stereo not drawn) | 0 | x | 0 | 2 | x | x
CCCCn1c(C23CC4CC(CC(C4)C2)C3)n[nH]c1=S | 4 | -2 | 25* | -8 | 44* | 4 | BODIPY interf DR=>122
CCOC(=O)[C@H]1[C@H]2COc3cc(OC)ccc3[C@@H]2N2C(=O)c3cc(OC)ccc3NC(=O)[C@@]12C | 3 | 1 | 26* | 2 | 13 | -14
Oc1ccccc1/C=N/Nc1ncc(Br)cn1 | -4 | 1 | 29* | -2 | 16 | 32*
CCC(=O)NC(c1ccc(C)cc1)c1ccc2cccnc2c1O (stereo not drawn) | -16 | 10 | 21* | -27 | 16 | -12
Cc1ccnc(NC(c2ccccc2)c2ccc3cccnc3c2O)c1 (stereo not drawn) | -8 | 3 | 16 | -11 | x | x
CCC(=O)Nc1cc(C(=O)OCC(=O)c2ccc(Cl)cc2Cl)ccc1C | 8 | -1 | -24 | 2 | x | x
O=C(CCc1ccccc1)N[C@H]1[C@@H](OC(=O)c2ccco2)CCC[C@]12C(=O)N(Cc1ccccc1)c1ccccc12 | 2 | x | -3 | 3 | x | x
Cc1cnn(CCC(=O)NNC(=S)NCC(C)C)c1 | 5 | 1 | 22* | 1 | 8 | -2
CSc1ccc(C(c2c(C(=O)O)[nH]c3ccccc23)c2c(C(=O)O)[nH]c3ccccc23)cc1 | -7 | 6 | -70 | -22 | x | x
O=C(CN1CCC(NC(=O)Nc2ccc(Cl)cc2)CC1)Nc1ccc2c(c1)OCCO2 | 2 | x | -3 | 1 | x | x
SMILES | PLCg1 inh | DAGLB inhibitor | sPLA2-III inh | PLC-beta3 inh | sPLA2 confirm | 535nm interf | others
Cc1ccc(-n2c(SCc3ccc(Cl)c(Cl)c3)nnc2-c2ccc(C(C)(C)C)cc2)cc1 | -1 | x | 9 | -2 | x | x
COc1ccccc1NC(=S)NNC(=O)c1nn(C)c(C)c1Br | 0 | 7 | 44* | -6 | 29* | 6 | BODIPY interf DR=>122
Cc1cccc(NC(=O)Nc2ccccn2)c1C | 3 | -1 | -1 | -5 | x | x
CCOC(=O)[C@@]12CN(C(=O)OC(C)(C)C)CC=C1N(Cc1ccc(OC)cc1)C(=O)[C@H]2CC(=O)N1CCC(c2ccccc2)CC1 | -1 | x | -7 | 4 | x | x
O=c1[nH]ncc(N/N=C\c2cccnc2)c1Cl | 0 | -1 | 5 | -8 | x | x
CNC(=S)NNC(=O)Cc1ccc(O)cc1 | 4 | -6 | 26* | -2 | 6 | -3
CC(NC(=O)C(C(=O)c1cccc([N+](=O)[O-])c1)n1cc(Cl)ccc1=O)c1ccccc1 (stereo not drawn) | -1 | -2 | 25* | -4 | -6 | -6
CCn1c(-c2csc3ccccc23)n[nH]c1=S | -4 | 1 | 24* | -5 | 22* | 1
O=C(Nc1nc(-c2ccccn2)cs1)c1ccc(-c2ccccc2F)o1 | -158 | 1 | 21* | -200 | 24* | 4
COc1ccc(OCCNc2cc(N3CCCCC3)ccc2[N+](=O)[O-])cc1 | 1 | -7 | -3 | 3 | x | x
O=C(NCCc1ccccc1)OCc1cn(Cc2ccc(C(F)(F)F)cc2)nn1 | -1 | x | -2 | -2 | x | x
N#Cc1ccccc1Cn1c(=O)n(CCCC(=O)NCc2ccc3c(c2)OCO3)c(=O)c2ccccc21 | -3 | -1 | 21* | -3 | -2 | -10
N=C(N)SCc1nc2ccccn2c1Br | 2 | -4 | 30* | 3 | 5 | -4
Cn1c(=O)c(=O)n(C)c2cc(S(=O)(=O)N3CCN(Cc4ccc5c(c4)OCO5)CC3)ccc21 | 5 | x | -1 | 0 | x | x
CCN(NC(=O)C(O)(c1ccccc1)c1ccccc1)C(=O)c1ccccc1 | -4 | 1 | -5 | 4 | x | x
S=c1[nH]nc(-c2ccco2)n1-c1cccc2ccccc12 | 8 | -2 | 21* | 8 | 25* | 3
COc1ccc(-n2c(SCC(=O)NNC(=S)Nc3ccc(C)cc3)nnc2-c2ccccc2)cc1 | 0 | x | 31* | -1 | 18 | -3
COc1ccccc1NC(=O)c1ccc(SCC(=O)NCc2ccccc2Cl)c([N+](=O)[O-])c1 | 3 | 2 | 21* | 2 | 8 | -2
COc1ccc(C2NCCc3c2[nH]c2ccccc32)cc1CSc1nc2ccccc2s1 (stereo not drawn) | -50 | 1 | 20* | -55 | -2 | -4
CC1CCCN(C(=S)Nc2ccc3nc4n(c(=O)c3c2)CCCCC4)C1 (stereo not drawn) | -18 | -1 | 27* | -20 | 10 | -10

Compound activity: PubChem, The Scripps Research Institute Molecular Screening Center
